Assay results: PubChem BioAssay (Tox21)
Records with an inconclusive call do not appear. The source made the active and inactive calls. Unless noted, calls follow the shape of the dose curve; as a rule, active = well fitted curve in the direction sought with a large enough effect in the repeat runs; inconclusive = weak or mixed curves; inactive = no such curve, though single readings can be large; an effect the other way counts as inactive or inconclusive.

Tests used:
[1] = qHTS RealTime-Glo MT Cell Viability Assay in HepG2 cells - 32 hour (AID 1224877); also: nearly all actives have a fitted effect of over 55% in size
In short: (§1)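 Viability was tracked continuously by NanoLuc luminescence from prosubstrate reduced by living HepG2 cells, at successive time points over 40 h of compound exposure. Cells with reagent were preincubated 5 h at 37 °C before compound addition.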

[2] = A CellTox Green Cytotoxicity Assay to monitor cytotoxicity in HepG2 cells - 24 hour (AID 1224878); also: nearly all actives have a fitted effect of over 45% in size
In short: (§2)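 Continuous culture of HepG2 cells with a membrane-impermeant DNA dye; rising fluorescence marks dead cells. Compound exposure lasted up to 40 h at 37 C, with reads every 8 h from 0 h.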

[3] = A CellTox Green Cytotoxicity Assay to monitor cytotoxicity in HepG2 cells - 40 hour (AID 1224879); also: nearly all actives have a fitted effect of over 40% in size
In short: as §2

[4] = qHTS RealTime-Glo MT Cell Viability Assay in HEK293 cells - 0 hour (AID 1224880); also: top concentration of the series differs between compounds; nearly all actives have a fitted effect of over 45% in size
In short: (§3)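 qHTS format; HEK293 cells with NanoLuc/prosubstrate reagent, 37 C/5% CO2 for 5 h pre-dosing; compounds 23 nL in DMSO; luminescence at each time point reflects viable cells.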

[5] = A CellTox Green Cytotoxicity Assay to monitor cytotoxicity in HEK293 cells - 32 hour (AID 1224881); also: nearly all actives have a fitted effect of over 40% in size
In short: (§4)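 Each value comes from one timepoint of a single continuous run in which HEK293 cells with CellTox Green were exposed to compound for up to 40 h at 37 C, dye fluorescence rising with cell death.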

[6] = A CellTox Green Cytotoxicity Assay to monitor cytotoxicity in HepG2 cells - 0 hour (AID 1224882); also: nearly all actives have a fitted effect of over 35% in size
In short: as §2

[7] = A CellTox Green Cytotoxicity Assay to monitor cytotoxicity in HepG2 cells - 32 hour (AID 1224883); also: nearly all actives have a fitted effect of over 50% in size
In short: as §2

[8] = A CellTox Green Cytotoxicity Assay to monitor cytotoxicity in HEK293 cells - 8 hour (AID 1224884); also: nearly all actives have a fitted effect of over 35% in size
In short: as §4

[9] = qHTS RealTime-Glo MT Cell Viability Assay in HepG2 cells - 16 hour (AID 1224885); also: nearly all actives have a fitted effect of over 50% in size
In short: as §1

[10] = qHTS RealTime-Glo MT Cell Viability Assay in HEK293 cells - 24 hour (AID 1224886); also: top concentration of the series differs between compounds; nearly all actives have a fitted effect of over 50% in size
In short: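 Viability tracked continuously by luminescence as live cells reduce a prosubstrate for NanoLuc; HEK293 cells preincubated 5 h, compound-treated at 37 C, and read at 0, 8, 16, 24, 32 and 40 h.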

[11] = qHTS RealTime-Glo MT Cell Viability Assay in HEK293 cells - 8 hour (AID 1224887); also: top concentration of the series differs between compounds; nearly all actives have a fitted effect of over 50% in size
In short: as §3

[12] = A CellTox Green Cytotoxicity Assay to monitor cytotoxicity in HEK293 cells - 16 hour (AID 1224888); also: nearly all actives have a fitted effect of over 35% in size
In short: as §4

[13] = qHTS RealTime-Glo MT Cell Viability Assay in HepG2 cells - 0 hour (AID 1224889); also: nearly all actives have a fitted effect of over 50% in size
In short: as §1

[14] = A CellTox Green Cytotoxicity Assay to monitor cytotoxicity in HepG2 cells - 8 hour (AID 1224890); also: nearly all actives have a fitted effect of over 45% in size
In short: as §2

[15] = qHTS assay to identify small molecule antagonists of the estrogen receptor alpha (ER-alpha) signaling pathway using the BG1 cell line in the presence of 0.1 nM 17-beta-estradiol - cell viability counter screen (AID 1259241); also: nearly all actives have a fitted effect of over 40% in size
In short: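 VM7Luc4E2 cells (endogenous ER-alpha, 4×ERE-luciferase), hormone-starved 5 days in charcoal-stripped FBS, were treated with compounds plus 0.1 nM 17beta-estradiol for 22 hr at 37C; viability read in same wells as CellTiter-Fluor live-cell protease fluorescence.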

[16] = qHTS assay to identify small molecule antagonists of the androgen receptor (AR) signaling pathway using the MDA cell line in the presence of 0.5 nM R1881 - cell viability counter screen (AID 1259242); also: nearly all actives have a fitted effect of over 45% in size
In short: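 Fluorescence from CellTiter-Fluor, which reports protease activity of live cells, was read 30 min after reagent addition to MDA-kb2 cells that had been incubated 16 hr with compound and 0.5 nM R1881.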

[17] = molecular target: Estrogen receptor (Homo sapiens) (UniProt P03372); assay: qHTS assay to identify small molecule antagonists of the estrogen receptor alpha (ER-alpha) signaling pathway using the BG1 cell line in the presence of 0.1 nM 17-beta-estradiol (AID 1259244); also: nearly all actives have a fitted effect of over 50% in size
In short: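 Quantitative high-throughput screen in VM7Luc4E2 cells: compound plus 0.1 nM E2 (final), 22 h, 37C, 5% CO2; ONE-Glo added, 30 min room temperature, luminescence measured.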

[18] = qHTS assay to identify small molecule HDAC inhibitors (AID 1259364)
In short: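 Endogenous HDAC class I/II activity was measured in wild-type HCT-116 cells by HDAC-Glo luminescence after 2 h compound treatment.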

[19] = qHTS assay to identify small molecule HDAC inhibitors - cell viability counter screen (AID 1259365)
In short: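 Wild-type HCT-116 cells were seeded at 1,500 per well, incubated overnight at 37 C, then exposed to compounds in DMSO for 2hr. Viability was read by CellTiter-Glo luminescence after 30min at room temperature.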

[20] = qHTS assay to identify small molecule phospholipidosis (PLD) inducers (AID 1259344; active = well fitted curve in the direction sought with a large enough effect; an effect the other way counts as inactive or inconclusive)
In short: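 HepG2 cells grown on collagen I take up LipidTOX Red while exposed to compound for 24 h; after fixation they are imaged at 20x and pit metrics are extracted.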

Measured: Potency

Chain of Estrogen receptor (Homo sapiens) (P03372 whole entry, looked up): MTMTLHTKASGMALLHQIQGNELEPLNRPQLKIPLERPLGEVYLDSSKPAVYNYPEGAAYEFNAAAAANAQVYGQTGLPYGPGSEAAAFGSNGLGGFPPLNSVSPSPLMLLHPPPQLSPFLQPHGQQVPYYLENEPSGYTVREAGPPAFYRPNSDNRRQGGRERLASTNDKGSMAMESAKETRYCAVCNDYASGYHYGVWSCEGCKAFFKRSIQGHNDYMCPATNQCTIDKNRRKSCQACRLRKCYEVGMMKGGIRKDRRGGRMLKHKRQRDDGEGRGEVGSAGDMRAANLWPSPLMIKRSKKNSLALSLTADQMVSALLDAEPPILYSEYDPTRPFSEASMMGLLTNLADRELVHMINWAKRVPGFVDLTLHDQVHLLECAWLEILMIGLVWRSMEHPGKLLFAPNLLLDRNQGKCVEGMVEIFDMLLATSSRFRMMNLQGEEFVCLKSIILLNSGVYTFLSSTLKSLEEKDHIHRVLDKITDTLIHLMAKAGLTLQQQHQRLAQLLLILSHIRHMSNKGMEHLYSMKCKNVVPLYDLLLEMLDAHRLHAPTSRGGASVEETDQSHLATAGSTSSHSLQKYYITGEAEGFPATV

CC(=O)OC[C@H]1O[C@@H](OC(C)=O)[C@H](OC(C)=O)[C@@H]1OC(C)=O
not listed: [20]
inactive: all other assays above

CCN1CN(CC)CN(CC)C1
not listed: [18] | [20]
inactive: all other assays above

Cc1cccc(Nc2ccncc2S(=O)(=O)NC(=O)NC(C)C)c1
not listed: [18]
inactive: all other assays above

O=C1OC(=O)c2ccccc21
not listed: [20]
inactive: all other assays above

CCc1nccnc1C
not listed: [20]
inactive: all other assays above

O=C(O)c1ccc(OCCN2CCCCC2)cc1
not listed: [20]
inactive: all other assays above

O=[Si]=O
not listed: [18] | [20]
inactive: all other assays above

C[C@H]1O[C@H](O[C@H]2[C@H](O)[C@@H](O)[C@@H](O[C@H]3[C@H](O)[C@@H](O)[C@H](O)O[C@@H]3CO)O[C@@H]2CO)[C@H](O)[C@@H](O)[C@@H]1N[C@H]1C=C(CO)[C@@H](O)[C@H](O)[C@H]1O
not listed: [17]
inactive: all other assays above

NS(=O)(=O)c1cc2c(cc1Cl)NC(C(Cl)Cl)NS2(=O)=O (stereo unspecified)
not listed: [17]
inactive: all other assays above

C=CCOCC(CO)(COCC=C)COCC=C
not listed: [20]
inactive: all other assays above

CCOC(=O)C(=O)c1csc(NC=O)n1
not listed: [20]
inactive: all other assays above

COCCOCCOCCOC
not listed: [17] | [20]
inactive: all other assays above

CCN(CCC#N)c1ccccc1
not listed: [20]
inactive: all other assays above

CCCOCCOCCOCCO
not listed: [20]
inactive: all other assays above

C=CCOC(=O)c1ccc(C(=O)OCC=C)c(C(=O)OCC=C)c1
not listed: [18] | [20]
inactive: all other assays above
